VCAM1 pot = potentiators of TNFa-induced VCAM1 expression, primary screen, imaging, HUVEC, TNFa stimulus, immunofluorescence; AID 808, 2007; activation, % at 2 µM; HUVEC TNFa-stimulated VCAM-1 immunofluorescence, high-content imaging; scaled per plate to unstimulated/TNFa-only wells; 93,000 tested, 0.19% active;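 active = activation above the screen mean plus 3 SD, with well images confirming the hit on visual review, cut at about 28% in these data, passing the limit was not always enough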;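 also: signal is the number of cytoplasmic VCAM-1 stained grains per positive cell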
VCAM1 pot confirm = potentiators of TNFa-induced VCAM1 expression, confirmation, imaging, HUVEC, triplicate retest; shares compounds with VCAM1 pot; HUVEC TNFa-stimulated VCAM-1 immunofluorescence imaging; activation, % at 2 µM; 230 tested, under 10 active; AID 1034, 2008;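 active = activation above 30% in triplicate retests at 2 µM, then confirmed by visual review of the well images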;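 also: scaled per plate between unstimulated and TNFa-stimulated DMSO control wells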
The depositor's hits bear a star; ? = inconclusive. Many of the other results were omitted from the sample, so hits are more common in it than they were.

SMILES	VCAM1 pot	others
CC(C)CC(=O)NCc1ccc(F)cc1	-5
COc1ccc(CCC(=O)NCCc2cn3c(C)csc3n2)cc1	1
Cc1ccc(C2/C(=C(/O)c3ccc(OC(C)C)cc3)C(=O)C(=O)N2CCN2CCOCC2)cc1 (stereo unspecified)	-5
CCOC(=O)CNC(=O)CSc1nnc(Cn2cnc3ccccc32)n1C	6
CCOC(=O)C1=C(O)/C(=C/c2ccc(C)o2)SC1=NC(=O)c1ccccc1C	20
CCN1CCN(C(c2cccs2)C(C)NS(=O)(=O)c2ccc(Br)cc2)CC1 (stereo unspecified)	4
COc1ccc(CN(C)C2CCCCC2)c(C)c1C	4
O=C(c1ccc(-n2cnnn2)cc1)N1CCCCC1	-2
Cc1ccnc(SCCn2c(N3CCN(Cc4ccccc4)CC3)nc3c2c(=O)[nH]c(=O)n3C)n1	-1
OC(CN1C2=NCCN2c2ccccc21)c1ccc2c(c1)OCO2 (stereo unspecified)	-6
COC(=O)c1cc(NC(=O)CCc2c(C)nc3ncnn3c2C)cc(C(=O)OC)c1	8
CC(NCc1ccc2c(c1)OCO2)C(=O)NC1CCCc2ccccc21 (stereo unspecified)	-97
CC(C)N1C(=O)C2C(C(=O)NCc3ccccc3)C3C=CC2(O3)C1C(=O)NC(C)(C)C (stereo unspecified)	1
COc1ccc(-c2c[n+]3c4n2CCCCC4=C(c2ccccc2)C3)cc1	0
COc1ccc(-c2onc3ccc(Cl)cc23)cc1	-10
COc1ccc(OC)c(-n2c(C)ccc2-c2ccc(S(C)(=O)=O)cc2)c1	-4
CSC1=NCCN1C(=O)COc1ccc2ccccc2c1	30*	VCAM1 pot confirm=-10
Cn1c(=O)c2c(-c3ccncc3)c3c(nc2n(C)c1=O)-c1ccccc1C3=O	20
Cc1ccc(S(=O)(=O)NCc2nnc(SCC(=O)Nc3cccc(C)c3C)n2C)cc1	7
Cc1cc(N(C)C)nc(SC(C)C)n1	1
COC(=O)c1nn(-c2ccc(Cl)cc2)c(=O)cc1Sc1ccccn1	6
CCOc1ccc2sc(NS(=O)(=O)c3ccc(OC)c(OC)c3)nc2c1	61*	VCAM1 pot confirm=-18
C/C(=N\Nc1nc2c(s1)CCCC2)c1ccccc1	-62
Cc1ccc(N(CC(=O)NCc2ccc3c(c2)OCO3)S(C)(=O)=O)cc1	8
O=c1c2cnn(-c3ccccc3)c2ncn1/N=C/c1ccncc1	0
SMILES	VCAM1 pot	others
O=C(COC(=O)c1cnccn1)Nc1ccc2c(c1)OCO2	2
CCOC(=O)c1[nH]c2ccc(OC)cc2c1C	-4
CC(=O)c1c(OC(=O)c2ccccc2)c2ccccc2n1C	-6
CN(C)C(CNc1nnnn1-c1ccccc1)c1ccco1 (stereo unspecified)	?	VCAM1 pot confirm=-6
Cc1ccc(N2CCN(C(=O)N3CCCC3)CC2)cc1C	0
c1ccc(-c2nnc3sc(-c4ccncc4)nn23)cc1	-7
O=C(NC1CCCc2ccccc21)c1cncc(Br)c1 (stereo unspecified)	-9
COc1cc2[nH]c(=O)n(CCCCCC(=O)N3CC=C(c4ccccc4)CC3)c(=O)c2cc1OC	-1
O=C(O)C1CCN(S(=O)(=O)/C=C/c2ccccc2)CC1	-8
CC(=O)c1c(N2CCC(C(N)=O)CC2)nc(=S)n(-c2ccccc2)c1C	1
CCN(CC)CC(C)OC(=O)COc1ccc(OC)cc1 (stereo unspecified)	33
COc1cccc(Nc2nc(=O)[nH]nc2C)c1	29
c1ccc(-c2nnc(CSc3nncs3)o2)cc1	-93
COc1cccc(OC)c1NC(=O)CN1CCC(NC(=O)c2cccc(F)c2)CC1	-100
CCOc1cnc(-c2ccc(OC)cc2)o1	0
CC1CCC2(CC1)N=C(N)Nc1nc3ccccc3n12 (stereo unspecified)	-6
O=C(CSc1nnc(-c2cccs2)n1-c1ccccc1)N1CCc2ccccc21	16
COC(=O)c1ccc(CNC(=O)CSc2nc3sc(C)c(C)c3c(=O)n2C)o1	-26
O=C(NCc1ccccc1)C1CCCN(C(=O)Nc2ccccc2)C1 (stereo unspecified)	-3
COc1ccc(NC(=O)c2ccc(CN3CCN(c4ccccc4)CC3)cc2)cc1OC	?	VCAM1 pot confirm=-7
CC1=C(C(=O)OCc2ccccc2)C(c2ccoc2)C(C#N)=C(N)O1 (stereo unspecified)	-4
C/C=C(\C)CN1CCN(c2ccc(C)cc2)CC1	-8
Cc1ccc(-n2nnc3c(SCC(=O)N4CCN(c5ccccc5)CC4)ncnc32)cc1	-92
CN(C)S(=O)(=O)c1cccc(NC(=O)Cn2cnc3ccccc3c2=O)c1	-6
C/C(=N\NC(=O)Cc1cccn1C)c1ccc2ccccc2c1	?	VCAM1 pot confirm=-4
SMILES	VCAM1 pot	others
CS(=O)(=O)N(CC(=O)NCc1ccncc1)Cc1ccc(Cl)cc1	-15
CC1=CN2C(=NC(=O)CC2(C)C(=O)N(CC(=O)NC2CCCC2)c2ccccc2C)C=C1 (stereo unspecified)	-8
O=C(Nc1cc(Cl)cc(Cl)c1)C1CCC(=O)N1Cc1ccccc1Cl (stereo unspecified)	-3
CN(C)S(=O)(=O)N(CCN1CCOCC1)Cc1ccccc1F	45*	VCAM1 pot confirm=-8
NC(=O)c1c(NC(=O)Cc2cccs2)sc2c1CCC2	-92
O=c1[nH]nnc2sc3c(c12)CCCC3	-44
COc1nn(C(C)C(=O)N2N=C(C(F)F)CC2(O)C(F)F)cc1[N+](=O)[O-] (stereo unspecified)	6
CCOC(=O)c1cn(CC(=O)Nc2ccc3c(c2)OCCO3)nn1	-4
COc1ccc(C)cc1NC(=O)CN(Cc1nnc(-c2ccc(Cl)cc2)o1)C1CCCC1	-1
Cc1nc(CS(=O)(=O)c2ccccc2)cc(N2CCOCC2)n1	-3
CCOC(=O)C1=C(O)/C(=C/c2cn(CC(=O)NCC3CCCO3)c3ccccc23)SC1=Nc1ccc(C)cc1 (stereo unspecified)	-89
Cc1nn2c(N)csc2nc1=O	-9
CCC(NC(=O)C1CCC1)c1ccccc1 (stereo unspecified)	-31
O=C(COC(=O)c1ccncc1)NC(=O)C1CCCCC1	2
O=C1/C(=C/c2cccc3ccccc23)CCCc2ccccc21	33
COc1ccc(OC)c(NS(=O)(=O)c2ccc3c(c2)n(C)c(=O)n3C)c1	-19
CCCn1nc([N+](=O)[O-])c(C(C#N)c2nc3ccccc3s2)c(Cl)c1=O (stereo unspecified)	-51
CC1CCN(C(=S)c2ccccc2O)CC1	-5
Cc1cc(OCC(=O)NCc2nc(-c3ccccc3)no2)c(C)cc1Br	10
CC(C)OC(=O)c1c(-c2ccc(C(C)C)cc2)csc1NC(=O)C1CCCO1 (stereo unspecified)	-8
CC(C)Cn1c(SCC(=O)NC(=O)NC2CCCC2)nc2ccccc21	-8
CCOc1cc(N2CCOCC2)c(OCC)cc1NC(=O)CC12CC3CC(CC(C3)C1)C2	3
CCCCOC(=O)n1c(SCC(=O)N(C)C)nc2ccccc21	16
C=CCNc1nc(Nc2ccc(OC)cc2)nc(OCC)n1	-6
CCOC(=O)Cc1csc(NC(=O)c2cccnc2)n1	33
Cc1ccnc(SCCn2c(N3CCCCC3)nc3c2c(=O)n(C)c(=O)n3C)n1	-3
CC1CCN(C(=O)Cn2c(=O)n(CCc3ccccc3)c(=O)c3ccccc32)CC1	?	VCAM1 pot confirm=-27

Bioassay records: PubChem BioAssay, Columbia University Molecular Screening Center
